# Test results taken from PubChem BioAssay.
# Unmarked numbers belong to inactive results. Active and inactive are the calls of the source.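 How the source made its calls: active means growth inhibition above 50% at the single 2 µM test dose, taken to imply half-maximal potency below 2 µM; inactive means the rest.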
# Test: antimalarial activity against Dd2 strain (AID 2302);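 further: 0% = DMSO untreated growth and 100% = chloroquine plus artemisinin killed control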
# Conditions: P. falciparum Dd2 in RBCs, LDH growth readout, 72 h; at 2 µM; active compounds read high
row,Structure (SMILES),growth inhibition
1,O[C@@H](c1ccccc1)[C@@H]1CN(Cc2ccccc2)CC[C@@]1(O)c1ccccc1,82% (active)
2,CC(NC(=O)c1ccc(O)c(-c2ccc(Cl)c(Cl)c2)c1)C(=O)NCCN1CCCCC1 (centres undefined),3%
3,CCCC(=O)Nc1ccc(OCCCCN(CC(C)(C)C)c2ccc(C#N)c(C(F)(F)F)c2)cc1,69% (active)
4,O=C(Nc1ccc2nc3n(c(=O)c2c1)CCCCC3)C(=O)N1CCC(Cc2ccccc2)CC1,70% (active)
5,CCCC(C)NC(=O)[C@H](CC1CCCCC1)NC(=O)c1ccc(O)c(-c2ccc(OC)cc2)c1 (some centres undefined),37%
6,Cc1cccc(-c2cc3cc(Nc4ccnc5cc(-c6nccs6)ccc45)ccc3[nH]2)c1,100% (active)
7,CCCc1cc(Cc2cnc(N)nc2N)cc(CCC)c1OCCCCC(=O)OC,-5%
8,CCN(CCCN1CCCCC1)c1cc(C)nc(Nc2cc(F)cc(F)c2)n1,64% (active)
9,CC(C)(Oc1c(C2CCN(CCCCNC(=O)c3ccc(-c4ccc(Cl)cc4)cc3)CC2)ccc2c1CCCC2)C(N)=O,5%
10,CCOc1cc(C)c(C2CCN(CCCCNC(=O)c3ccc(NC(=O)c4ccc(Cl)cc4)cc3)CC2)cc1C,87% (active)
11,Cc1nc(C)c(CC(=O)Nc2ccc(-c3cccc(-c4nc5c(C)cccc5[nH]4)c3)cc2)s1,38%
12,Cn1nc(C(F)(F)F)c(-c2ccc(F)cc2)c1NC(=O)Nc1ccccc1,99% (active)
13,CC(C)Cn1c(N)cc(=O)n(C)c1=O,0%
14,O=C(Cn1c(CCc2cccc(F)c2F)nc(=O)c2ccccc21)N(CCCN1CCCCC1)Cc1ccc(-c2ccc(C(F)(F)F)cc2)cc1,94% (active)
